From PubChem
In the library only some 9.3% were active in any assay of this set; here they are far more common.
NPC1 prom act = activators of NPC1 promoter | Huh7 NPC1 promoter luciferase reporter, 24 h | Potency, µM (series often up to 9.22 µM), inactives show at the highest dose activation, most hits filed as activators | hit rate 2.4% among 320,000; further: % of control where 0% means no effect; nearly all actives have a fitted effect of over 60% in size
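Stably transfected Huh7 (NPC1 promoter→luciferase), 1500 cells/well in Opti-MEM + 10% FBS, 2 h settle, then compound 24 h at 37 °C. Luminescence after 10 min with Amplite reagent.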
SMN2 splice enh = increases expression of the SMN2 splice variant; HEK293 SMN2-luciferase splicing reporter, luminescence, 30-36 h; Potency, µM (titrated, usually from 46.1 µM), inactives show at the highest dose activity change, positive = activation, usual class: activators; hit rate 2.8% among 210,000; AID 1458; further: % of control where 0% means no effect; nearly all actives have a fitted effect of over 55% in size
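HEK293 cells carry an SMN2 minigene-luciferase reporter in which exon 7 inclusion puts luciferase in frame. Cells were seeded at 2000 cells/well, attached for 10-12 hours, then exposed to compounds for 30-36 hours at 37C before ONE-Glo luminescence.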
Rab9 promoter act = activators of Rab9 promoter | Huh7 Rab9 promoter-luciferase reporter, luminescence, 24 h | Potency, µM (titrated, usually from 9.22 µM), for inactives: at the top dose activation, negative = inhibition, actives largely listed as activators | hit rate 2.8% among 320,000 | AID 485297; further: % of control where 0% means no effect; nearly all actives have a fitted effect of over 60% in size
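Using Huh7 cells stably transfected with Rab9 promoter–luciferase, compounds were incubated 24 h at 37 °C, 5% CO2; luciferase luminescence was read 10 min after reagent addition.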
ELG1 genotoxic = genotoxicity induction in ELG1-luciferase HEK293T cells | HEK293T ELG1-luciferase reporter, luminescence, 16 h | Potency, µM (titrated, usually from 46 µM), for the others: at the top dose activity change, positive = activation, actives largely listed as activators | hit rate 1.3% among 330,000 | AID 504466; further: % of control where 0% means no effect; nearly all actives have a fitted effect of over 60% in size
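Screening used a luciferase reporter fused to human ELG1 in HEK293T cells. Luminescence was read on a CCD plate imager after 16 hr exposure and 30 min ONE-Glo incubation.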
FLuc modulator = inhibits or activates purified firefly luciferase, miR-21 counter-screen; P08659; purified FLuc, Km substrates, luminescence inhibition; Potency, µM (highest dose often 57.5 µM), without a hit: top-dose activity change, negative = inhibition, usual class: inhibitors; hit rate 6.9% among 360,000;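 further: plate controls were vehicle for no effect and reference inhibitor for full effect; nearly all actives have a fitted effect of over 55% in size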
Target sequence (P08659 whole entry, looked up): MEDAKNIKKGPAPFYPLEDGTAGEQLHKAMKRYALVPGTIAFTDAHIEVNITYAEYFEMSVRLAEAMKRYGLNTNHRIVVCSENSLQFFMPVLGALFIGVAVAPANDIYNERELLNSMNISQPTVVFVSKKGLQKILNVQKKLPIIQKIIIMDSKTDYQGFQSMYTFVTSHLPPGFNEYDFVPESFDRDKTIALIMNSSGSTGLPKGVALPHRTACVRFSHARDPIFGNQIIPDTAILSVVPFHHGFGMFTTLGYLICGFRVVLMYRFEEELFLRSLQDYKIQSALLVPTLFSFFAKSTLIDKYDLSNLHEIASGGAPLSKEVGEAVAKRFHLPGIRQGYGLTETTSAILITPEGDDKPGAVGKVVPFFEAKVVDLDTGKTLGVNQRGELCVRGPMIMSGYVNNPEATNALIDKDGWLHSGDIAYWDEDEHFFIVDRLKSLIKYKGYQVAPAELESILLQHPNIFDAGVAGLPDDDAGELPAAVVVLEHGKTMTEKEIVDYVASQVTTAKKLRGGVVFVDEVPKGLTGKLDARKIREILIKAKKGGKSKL
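Biochemical qHTS of compounds, final roughly 60 µM downward over six points, against 10 nM purified firefly luciferase using Km concentrations of substrates (10 uM D-luciferin, 10 uM ATP) in Tris acetate pH 7.5 buffer; luminescence output.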
ELG1 repair inh = ELG1-dependent DNA repair inhibition. HEK293T ELG1-luciferase reporter, luminescence, 16 h; DNA damage induced by 5-fluorouridine. Potency, µM (top dose mostly 46.1 µM), without a hit: at the top dose activity change, negative = inhibition, most hits filed as inhibitors. AID 504467. hit rate 2.3% among 330,000; further: on the % scale 0 is the no-effect control and ±100 the full control effect; nearly all actives have a fitted effect of over 55% in size
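Reporter activity after DNA damage by 5-fluorouridine is monitored. Compound-treated cells incubate 16 hr at 37 °C, then ONE-Glo is added for 30 min before luminescence reading.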
An asterisk follows results filed as active; [ ] = dose if it differs, or a comment. The call rests on the fitted dose curve; in most records, active means well fitted curve in the direction sought with a large enough effect; inconclusive means small, poorly fitted or top-dose-only effect, or another doubt; inactive means no such curve, though single readings can be large; an effect the other way counts as inactive or inconclusive. Potency means the concentration at half of the fitted maximal effect.

Results for Cc1ccc(Cl)cc1N1CCN(C(=O)Cn2ncc3c([nH]c4ccccc43)c2=O)CC1 ?
FLuc modulator: -1%

How did Cc1cc(C(=O)COC(=O)c2n[nH]c3ccccc23)c(C)n1CC1CCCO1 (configuration not stated) do in these assays?
NPC1 prom act: 0.35µM*; SMN2 splice enh: -34%; Rab9 promoter act: 0.32µM*; ELG1 genotoxic: inconclusive; FLuc modulator: inconclusive; ELG1 repair inh: inconclusive

How did Oc1ccc(/C=N/N=C/c2ccc(O)cc2)cc1 do in these assays?
NPC1 prom act: -2%; SMN2 splice enh: -4%; Rab9 promoter act: -15%; ELG1 genotoxic: 4%; FLuc modulator: 7.6µM*; ELG1 repair inh: 6%

Results for CCS(=O)(=O)C1=NN2C(=N)/C(=C\c3ccc(OC(=O)c4ccco4)c(OC)c3)C(=O)N=C2S1 ?
NPC1 prom act: 0%; Rab9 promoter act: -2%; ELG1 genotoxic: 1%; FLuc modulator: inconclusive; ELG1 repair inh: 21%

What do the screens show for `CCc1ccc(CNC(=O)C2CCCN(c3nnc(C)c4c(C)n(-c5ccccc5)nc34)C2)cc1` (configuration not stated)?
NPC1 prom act: 0%; Rab9 promoter act: -4%; ELG1 genotoxic: -14%; FLuc modulator: 0%; ELG1 repair inh: 21µM*

Results for O=C(NN=C1CCCCCC1)c1cn(-c2ccccc2)nc1-c1ccccc1 ?
NPC1 prom act: -3%; SMN2 splice enh: -29%; Rab9 promoter act: 1%; ELG1 genotoxic: 0%; FLuc modulator: 15µM*; ELG1 repair inh: -12%

How did O=C(COc1ccc2ccccc2c1)NNC(=O)Cc1cccc2ccccc12 do in these assays?
NPC1 prom act: -5%; SMN2 splice enh: -16%; Rab9 promoter act: 0%; ELG1 genotoxic: 1%; FLuc modulator: 3%; ELG1 repair inh: 24%

Results for Cc1ccc2nc(-c3ccc(Cl)c(NC(=O)c4cccc([N+](=O)[O-])c4C)c3)oc2c1 ?
SMN2 splice enh: 2%; FLuc modulator: -20%

What do the screens show for `O=C(CSc1nnc(NC(=O)C2CC2)s1)NCc1ccco1`?
NPC1 prom act: 0%; SMN2 splice enh: 24%; Rab9 promoter act: -3%; ELG1 genotoxic: 0%; FLuc modulator: -8%; ELG1 repair inh: 7%

Results for CC(C)S(=O)(=O)c1csc(NC(=O)Nc2cc(Cl)ccc2Cl)c1Cl ?
NPC1 prom act: 1%; Rab9 promoter act: -5%; ELG1 genotoxic: -10%; FLuc modulator: inconclusive; ELG1 repair inh: 21µM*

Results for NC(=O)C1CCN(CC(=O)Nc2cc(S(=O)(=O)N3CCOCC3)ccc2N2CCCC2)CC1 ?
NPC1 prom act: 0%; Rab9 promoter act: -2%; ELG1 genotoxic: -2%; FLuc modulator: 0%; ELG1 repair inh: 10%

How did CCOc1ccc(C(=O)CCN2CCCCCC2)cc1 do in these assays?
NPC1 prom act: -1%; SMN2 splice enh: 13%; Rab9 promoter act: -1%; ELG1 genotoxic: 0%; FLuc modulator: -13%; ELG1 repair inh: -5%

What do the screens show for `CCc1ccccc1NC(=O)c1cnc2scc(C)n2c1=O`?
NPC1 prom act: 21%; SMN2 splice enh: inconclusive; Rab9 promoter act: 29%; ELG1 genotoxic: 15%; FLuc modulator: inconclusive; ELG1 repair inh: inconclusive

Results for COc1cc(NC(=O)C2CCN(S(=O)(=O)c3ccc4c(c3)oc(=O)n4C)CC2)cc(OC)c1 ?
SMN2 splice enh: -16%; FLuc modulator: -11%

Results for CC(C)CN(C(=O)Cn1ccccc1=O)C1CCS(=O)(=O)C1 (configuration not stated) ?
NPC1 prom act: 0%; Rab9 promoter act: -7%; ELG1 genotoxic: 0%; FLuc modulator: -2%; ELG1 repair inh: inconclusive

Results for O=S(=O)(c1ccccc1)n1nc(-c2ccc(Cl)cc2)nc1NCc1ccc(F)cc1 ?
SMN2 splice enh: 11%; FLuc modulator: 2%

How did FC(F)Sc1ccc(Nc2ncnc3nc[nH]c23)cc1 do in these assays?
NPC1 prom act: inconclusive; SMN2 splice enh: 11µM*; Rab9 promoter act: inconclusive; ELG1 genotoxic: 18%; FLuc modulator: inconclusive; ELG1 repair inh: inconclusive

Results for CNc1nc(-c2ccccc2)[n+](-c2ccc(C)cc2)s1 ?
NPC1 prom act: 13%; Rab9 promoter act: 12%; ELG1 genotoxic: 1%; FLuc modulator: 6.7µM*; ELG1 repair inh: -7%

What do the screens show for `Cc1sc2ncnc(N3CCN(C(=O)c4ccco4)CC3)c2c1C`?
NPC1 prom act: -9%; SMN2 splice enh: -28%; Rab9 promoter act: -8%; ELG1 genotoxic: -16%; FLuc modulator: -4%; ELG1 repair inh: 12µM*

How did O=C(COC(=O)C12CC3CC(CC(O)(C3)C1)C2)Nc1cccc(Br)c1 do in these assays?
NPC1 prom act: 1%; Rab9 promoter act: -2%; ELG1 genotoxic: 2%; FLuc modulator: 13µM*; ELG1 repair inh: 19%

Results for Nc1ccc(N=Nc2ccc(N)cc2)cc1 ?
NPC1 prom act: inconclusive; SMN2 splice enh: 14µM*; Rab9 promoter act: inconclusive; ELG1 genotoxic: inconclusive; FLuc modulator: 7.6µM*; ELG1 repair inh: inconclusive

How did Cc1nc2ccccc2n1CC(=O)OCC(=O)N1CCC(C)CC1 do in these assays?
ELG1 genotoxic: -1%; ELG1 repair inh: inconclusive

What do the screens show for `O=C1CCCC/C1=C\Nc1ccccc1C(=O)O`?
NPC1 prom act: -3%; SMN2 splice enh: -6%; Rab9 promoter act: 2%; ELG1 genotoxic: 3%; FLuc modulator: -14%; ELG1 repair inh: -2%

Results for O=C(N/N=C/c1cccc(OCc2ccccc2)c1)c1cccs1 ?
NPC1 prom act: 23%; SMN2 splice enh: -11%; Rab9 promoter act: 28%; ELG1 genotoxic: 5%; FLuc modulator: 13µM*; ELG1 repair inh: inconclusive

How did CCC(=O)Nc1nc(C)c(-c2csc(Nc3ccccn3)n2)s1 do in these assays?
NPC1 prom act: inconclusive; SMN2 splice enh: 15%; Rab9 promoter act: inconclusive; ELG1 genotoxic: 2%; FLuc modulator: 17µM*; ELG1 repair inh: -27%

How did CC(C)Cc1csc(NC(=O)c2ccc(Cl)cc2)c1C(=O)O do in these assays?
NPC1 prom act: 11%; SMN2 splice enh: 20µM*; Rab9 promoter act: 0%; ELG1 genotoxic: 0%; FLuc modulator: inconclusive; ELG1 repair inh: inconclusive

Results for CC(=O)c1cccc(NS(=O)(=O)c2ccc(N/C=C\C(=O)c3ccc(C)cc3)cc2)c1 ?
NPC1 prom act: -13%; SMN2 splice enh: -23%; Rab9 promoter act: -4%; ELG1 genotoxic: 2%; FLuc modulator: 5%; ELG1 repair inh: inconclusive

What do the screens show for `Cc1ccc(C(=O)O/N=C(\c2ccccc2)c2cccnc2)cc1`?
NPC1 prom act: -3%; SMN2 splice enh: -10%; Rab9 promoter act: 1%; ELG1 genotoxic: 2%; FLuc modulator: 17µM*; ELG1 repair inh: 1%
